Assay [1] addresses Cytochrome P450 3A4 (Homo sapiens) (UniProt P08684). The assay can be described thus: qHTS Assay for Activators of Cytochrome P450 3A4 (AID 885; active = well fitted curve in the direction sought with a large enough effect; an effect the other way counts as inactive or inconclusive; also: nearly all actives have a fitted effect of over 65% in size). An outline of the steps: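 Quantitative HTS format: compounds preincubated with 20nM human CYP3A4 and Luciferin-PPXE substrate at KM, reaction started by NADPH regeneration, stopped after 60 min, luciferase luminescence read 20 min later.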
A general note: In qHTS, concentration-response curves come from the screen itself.

Assay [2] addresses Bile acid receptor (Homo sapiens) (UniProt Q96RI1). Nature of the assay: qHTS assay for small molecule agonists of farnesoid X receptor signaling (AID 588527).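 Also: series mostly up to about 77 µM; 0% = vehicle basal and 100% = reference agonist.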 The note with it: HEK293T FXR-UAS-bla, beta-lactamase ratio, 16 h; activation: stronger effect = higher value. An outline of the steps: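 Quantitative HTS used FXR-UAS-bla HEK293T cells with 16 h compound incubation at 37 C. EC50 values came from concentration-response curves normalized to chenodeoxycholic acid.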

For assay [3], the target named is Peroxisome proliferator-activated receptor delta (Homo sapiens) (UniProt Q03181). The assay can be described thus: qHTS assay for small molecule agonists of peroxisome proliferator-activated receptor delta signaling (AID 588534).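 Also: 0% = DMSO basal wells and 100% = positive control agonist at 10 µM.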 Summed up: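 Reporter cells were plated and held 5 hrs at 37 C before compounds were added. After 18 hrs at 37 C, CCF4 dye was loaded for 2 hrs at RT and fluorescence measured.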
Chain of Peroxisome proliferator-activated receptor delta (Homo sapiens) (Q03181 whole entry, looked up): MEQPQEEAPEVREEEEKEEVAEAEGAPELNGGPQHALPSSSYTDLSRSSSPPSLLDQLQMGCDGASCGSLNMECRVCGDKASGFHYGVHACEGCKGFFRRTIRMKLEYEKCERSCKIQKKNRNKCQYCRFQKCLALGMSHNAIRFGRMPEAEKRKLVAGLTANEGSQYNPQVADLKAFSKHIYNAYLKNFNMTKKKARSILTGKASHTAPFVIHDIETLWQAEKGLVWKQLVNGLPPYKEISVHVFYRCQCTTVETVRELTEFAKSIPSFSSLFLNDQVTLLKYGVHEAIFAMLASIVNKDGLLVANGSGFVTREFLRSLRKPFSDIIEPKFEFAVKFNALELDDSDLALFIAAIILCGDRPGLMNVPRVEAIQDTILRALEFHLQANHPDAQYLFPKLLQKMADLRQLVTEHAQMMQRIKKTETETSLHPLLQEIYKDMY

Assay [4] in a line: qHTS assay for small molecule agonists of retinoid X receptor alpha signaling (AID 588544).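 As to activation: 0% = DMSO basal wells and 100% = reference agonist.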 The note with it: HEK293T RXRa-UAS-bla, beta-lactamase reporter, 18 h; 530 nm emission.
The target of assay [5] is Retinoic acid receptor RXR-alpha (Homo sapiens) (UniProt P19793). Described as above.
Chain of Retinoic acid receptor RXR-alpha (Homo sapiens) (P19793 whole entry, looked up): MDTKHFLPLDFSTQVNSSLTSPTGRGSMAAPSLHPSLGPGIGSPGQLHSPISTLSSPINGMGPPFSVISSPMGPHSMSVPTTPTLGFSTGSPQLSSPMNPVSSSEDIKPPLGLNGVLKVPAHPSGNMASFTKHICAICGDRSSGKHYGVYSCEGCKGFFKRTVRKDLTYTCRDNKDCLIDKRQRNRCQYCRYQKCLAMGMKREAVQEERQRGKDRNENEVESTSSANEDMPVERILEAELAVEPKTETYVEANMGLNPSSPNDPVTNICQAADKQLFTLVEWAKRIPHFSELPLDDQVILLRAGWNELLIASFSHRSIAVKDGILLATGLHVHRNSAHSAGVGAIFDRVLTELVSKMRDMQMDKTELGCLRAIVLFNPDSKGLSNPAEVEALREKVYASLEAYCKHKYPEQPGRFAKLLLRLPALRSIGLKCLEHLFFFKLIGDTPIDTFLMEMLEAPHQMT
The target in assay [6] is Cytochrome P450 3A4 (Homo sapiens) (UniProt P08684). Nature of the assay: qHTS Assay for Inhibitors and Substrates of Cytochrome P450 3A4 (AID 884; active = well fitted curve in the direction sought with a large enough effect; an effect the other way counts as inactive or inconclusive; also: potency is read from the fitted curve at half-maximal effect; nearly all actives have a fitted effect of over 50% in size). Summed up:
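20 nM human CYP3A4 with 25 uM Luciferin-PPXE (at KM) in 200 mM KPO4, preincubated 10 min with compound; NADPH regeneration started a 60 min RT reaction. Luciferin detected by luminescence, normalized to 57 uM ketoconazole as full inhibition.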

Assay [7] is described as follows: qHTS assay for environmental chemicals that activate the Aryl hydrocarbon Receptor (AhR) signaling pathway (AID 651777; active = well fitted curve in the direction sought with a large enough effect; an effect the other way counts as inactive or inconclusive; also: nearly all actives have a fitted effect of over 15% in size; also: potency is read from the fitted curve at half-maximal effect; as to activation: % of control where 0% means no effect). The note with it: 1A2-DRE human hepatoma cells, luciferase, 24 h; activation: stronger effect = higher value. An outline of the steps:
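1A2-DRE human hepatoma reporter line; 1,200 cells/well; cmpd or DMSO 24 h, 37 C/5% CO2; One-Glo 30 min RT; luciferase lum.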

Assay [8] is described as follows: qHTS assay for small molecule antagonists of peroxisome proliferator-activated receptor delta signaling (AID 588535; active = well fitted inhibition curve with a large enough effect in the signal ratio, with a control signal flat, not every such curve was filed as active; the % refers to the signal ratio;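 as to max response: cells co-treated with a PPAR-delta agonist as stimulator during compound exposure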). To be noted: HEK293T PPARd-UAS-bla, beta-lactamase FRET ratio, 18 h; 460 nm channel. Summed up:
(§1)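 Cell-based beta-lactamase assay in antagonist mode: 4000 HEK293T PPAR-delta-UAS-bla cells per well, 5 hr preincubation then 18 hr compound incubation at 37 C. IC50 obtained by Hill equation fitting.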

In assay [9] the target is Peroxisome proliferator-activated receptor delta (Homo sapiens) (UniProt Q03181). Described as above. Summed up: as §1
For assay [10], the target named is Vitamin D3 receptor (Homo sapiens) (UniProt P11473). The assay can be described thus: qHTS assay for small molecule agonists of vitamin D receptor signaling (AID 588543).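 Also: 0% = DMSO basal and 100% = reference agonist control.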 Summed up:
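qHTS in agonist mode: compound titrations stimulate a VDR-driven β-lactamase reporter in HEK293T cells over 16 h at 37 °C. Response normalized to 50 nM 1α,25-dihydroxyvitamin D3 = 100%, DMSO = 0%; Hill fitting gives EC50 and maximal response.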

Assay [11] has as its target Thyroid hormone receptor beta (Homo sapiens) (UniProt P10828). The assay can be described thus: qHTS assay for small molecule agonists of thyroid hormone receptor beta signaling (AID 588545). An outline of the steps: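 In this cell-based screen, titrated compounds act on HEK 293 cells held in medium with 2% charcoal/dextran FBS, NEAA and pyruvate for 18 hrs at 37 C. Responses are expressed relative to T3 (10 nM) as 100% and basal DMSO as 0%.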

Assay [12] shares this target. Nature of the assay: qHTS assay for small molecule antagonists of thyroid hormone receptor beta signaling (AID 588547; active = well fitted inhibition curve with a large enough effect in the signal ratio, with a control signal flat, not every such curve was filed as active; the % refers to the signal ratio;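 also: cells stimulated with 0.4 nM T3 agonist during compound exposure; series mostly up to about 77 µM; % is scaled to controls: 0 for no effect and ±100 for the full control effect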). To be noted: TR-UAS-bla HEK293, beta-lactamase ratio, antagonist mode, 18 h. Summed up:
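Inhibition of T3-driven (0.4nM final) beta-lactamase reporter activity was measured over 0.59 nM to 92 uM compound after 18 h at 37 C. The cells were GripTite HEK293 TR-UAS-bla in charcoal/dextran-stripped serum, with CCF4 ratio read-out and IC50 from Hill fits.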

Assay [13] in a line: qHTS assay for small molecule activators of the nuclear factor-kappa B (NF-kB) signaling pathway (AID 651749; active = well fitted activation curve with a large enough effect in the signal ratio; the % refers to the signal ratio; also: series mostly up to about 77 µM; % of control where 0% means no effect). The note with it: NF-kB-bla ME-180 cells, beta-lactamase FRET ratio, 16 h; activation: stronger effect = higher value. An outline of the steps:
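Stably transfected ME-180 line; NF-kB response element upstream of beta-lactamase. Treatment: compound or DMSO, 16 hr. Detection: fluorescent FRET substrate.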

For assay [14], the target named is Peroxisome proliferator-activated receptor alpha (Homo sapiens) (UniProt Q07869). The assay can be described thus: qHTS assay for small molecule agonists of the peroxisome proliferator-activated receptor alpha (PPARalpha) signaling pathway (AID 651778; active = well fitted curve in the direction sought with a large enough effect; an effect the other way counts as inactive or inconclusive; also: % of control where 0% means no effect). The note with it: PathHunter PPARalpha complementation, chemiluminescence, 6 h; max response: stronger effect = higher value. Summed up:
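Chemiluminescence from complemented enzyme reported PPARalpha activation in cells after 6 hr of compound treatment at 37 C. The detection reagent was incubated for 60 min at room temperature, and compounds were scored as agonists.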

A short description of assay [15]: qHTS assay for small molecule agonists of the antioxidant response element (ARE) signaling pathway measured by Nrf2-dependant transcriptional activity (AID 720636; active = well fitted curve in the direction sought with a large enough effect in the repeat runs; an effect the other way counts as inactive or inconclusive;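 also: HepG2 cells with an ARE-driven luciferase reporter; % of control where 0% means no effect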). An outline of the steps:
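Cells: ARE-luc HepG2 with Nrf2-responsive luciferase. Medium contained 1% dialyzed FBS. Compound exposure lasted 16 hr at 37 C and 5% CO2, followed by ONE-Glo luciferase detection.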

A short description of assay [16]: qHTS assay for small molecule agonists of the antioxidant response element (ARE) signaling pathway measured by Nrf2-dependant transcriptional activity - cell viability counter screen (AID 720653; active = well fitted curve in the direction sought with a large enough effect in the repeat runs; an effect the other way counts as inactive or inconclusive; also: potency is read from the fitted curve at half-maximal effect; as to max response: % is scaled to controls: 0 for no effect and ±100 for the full control effect). The note with it: ARE-bla HepG2 viability, CellTiter-Glo ATP luminescence, 16 h; max response: stronger effect = lower value. Summed up: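 Cytotoxicity counter screen: intracellular ATP quantified by CellTiter-Glo luminescence in the same ARE-bla HepG2 plates, after 16 h compound exposure and a 2 h beta-lactamase substrate step.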

Assay [17] can be described thus: qHTS assay for cell viability of HEK293 cells (AID 743288; active = well fitted curve in the direction sought with a large enough effect; an effect the other way counts as inactive or inconclusive; also: nearly all actives have a fitted effect of over 50% in size; also: potency is read from the fitted curve at half-maximal effect; as to max response: % is scaled to controls: 0 for no effect and ±100 for the full control effect). To be noted: ATP luminescence (CellTiter-Glo), 18 h; max response: stronger effect = lower value. An outline of the steps:
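The Tox21 protocol used parental HEK293 cells treated for 18 h at 37 C with compounds delivered by pintool; ATP-coupled luminescence after 30 min at room temperature gave viability.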

Assay [18] can be described thus: qHTS assay for cell viability of the p53RE-bla HCT-116 cell line (AID 743292; active = well fitted curve in the direction sought with a large enough effect; an effect the other way counts as inactive or inconclusive; also: % is scaled to controls: 0 for no effect and ±100 for the full control effect; nearly all actives have a fitted effect of over 55% in size). An outline of the steps:
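HCT-116 p53RE-bla cells seeded 4,000/well; 5 h at 37 C; compound (DMSO) added; 16 h at 37 C; CellTiter-Glo added, 30 min RT; luminescence read.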

The target of assay [19] is Nuclear receptor subfamily 1 group I member 2 (Rattus norvegicus) (UniProt Q9R1A7). Nature of the assay: qHTS assay for small molecule activators of the rat pregnane X receptor (rPXR) signaling pathway (AID 651751; call rule not given here; also: 0% is about no effect). To be noted: rPXR reporter cells, luciferase (One-Glo), 24 h.
Chain of Nuclear receptor subfamily 1 group I member 2 (Rattus norvegicus) (Q9R1A7 whole entry, looked up): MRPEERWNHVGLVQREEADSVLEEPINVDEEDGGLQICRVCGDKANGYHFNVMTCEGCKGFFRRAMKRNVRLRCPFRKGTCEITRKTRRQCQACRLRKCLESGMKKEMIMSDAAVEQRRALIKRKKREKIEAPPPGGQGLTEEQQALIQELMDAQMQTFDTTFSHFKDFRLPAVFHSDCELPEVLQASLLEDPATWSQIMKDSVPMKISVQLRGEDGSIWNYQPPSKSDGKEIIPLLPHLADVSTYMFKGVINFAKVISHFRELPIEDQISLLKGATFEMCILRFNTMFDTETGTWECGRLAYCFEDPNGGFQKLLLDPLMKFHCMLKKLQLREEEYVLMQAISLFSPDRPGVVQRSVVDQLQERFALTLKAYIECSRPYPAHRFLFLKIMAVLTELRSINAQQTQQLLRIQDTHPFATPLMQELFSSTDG
A short description of assay [20]: qHTS assay for small molecule activators of the p53 signaling pathway (AID 651743; active = well fitted activation curve with a large enough effect in the signal ratio, not every such curve was filed as active; the % refers to the signal ratio; also: series mostly up to about 92 µM; % of control where 0% means no effect). To be noted: HCT-116 p53RE-bla, beta-lactamase FRET ratio, 16 h; activation: stronger effect = higher value. Summed up: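 Screen for p53 pathway agonists uses stably transfected p53RE-bla HCT-116 cells, 4,000 per well, treated 16 h at 37 C with compounds in DMSO.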
A short description of assay [21]: qHTS assay for small molecule activators of the human pregnane X receptor (PXR) signaling pathway (AID 720659; call rule not given here; also: 0% is about no effect).

Several values for one entry are separate records, joined by “and”; a condition that tells them apart may be missing. Equal values may be shown once. Results filed as inconclusive are left out. Activity calls are given as the source filed them. Unless noted, calls follow the shape of the full dose curve.

Chain of Cytochrome P450 3A4 (Homo sapiens) (P08684 whole entry, looked up): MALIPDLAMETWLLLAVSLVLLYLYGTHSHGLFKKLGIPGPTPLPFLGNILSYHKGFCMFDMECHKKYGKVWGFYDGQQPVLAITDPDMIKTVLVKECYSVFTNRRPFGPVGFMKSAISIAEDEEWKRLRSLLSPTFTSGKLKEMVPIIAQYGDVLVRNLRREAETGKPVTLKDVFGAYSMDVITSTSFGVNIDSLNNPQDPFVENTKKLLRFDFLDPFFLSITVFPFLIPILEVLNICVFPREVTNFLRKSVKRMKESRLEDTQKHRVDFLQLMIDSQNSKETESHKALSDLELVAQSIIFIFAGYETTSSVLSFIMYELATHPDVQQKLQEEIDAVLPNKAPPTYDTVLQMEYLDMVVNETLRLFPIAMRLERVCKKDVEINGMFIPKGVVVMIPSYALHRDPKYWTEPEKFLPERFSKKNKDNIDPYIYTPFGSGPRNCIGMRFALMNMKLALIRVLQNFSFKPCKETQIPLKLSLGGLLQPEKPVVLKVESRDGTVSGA
Chain of Bile acid receptor (Homo sapiens) (Q96RI1 whole entry, looked up): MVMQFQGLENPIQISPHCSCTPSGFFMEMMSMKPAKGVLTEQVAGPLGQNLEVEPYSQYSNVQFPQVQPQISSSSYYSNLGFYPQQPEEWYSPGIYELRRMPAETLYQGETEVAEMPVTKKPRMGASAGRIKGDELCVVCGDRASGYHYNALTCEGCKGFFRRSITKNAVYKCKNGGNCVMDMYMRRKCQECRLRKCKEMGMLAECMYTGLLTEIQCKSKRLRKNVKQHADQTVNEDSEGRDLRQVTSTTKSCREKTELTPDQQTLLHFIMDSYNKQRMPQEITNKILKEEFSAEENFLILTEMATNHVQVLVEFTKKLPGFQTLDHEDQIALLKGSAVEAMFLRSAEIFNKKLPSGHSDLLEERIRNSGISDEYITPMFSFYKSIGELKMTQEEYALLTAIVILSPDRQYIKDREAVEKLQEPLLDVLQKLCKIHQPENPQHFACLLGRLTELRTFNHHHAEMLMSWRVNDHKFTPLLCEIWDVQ
Chain of Thyroid hormone receptor beta (Homo sapiens) (P10828 whole entry, looked up): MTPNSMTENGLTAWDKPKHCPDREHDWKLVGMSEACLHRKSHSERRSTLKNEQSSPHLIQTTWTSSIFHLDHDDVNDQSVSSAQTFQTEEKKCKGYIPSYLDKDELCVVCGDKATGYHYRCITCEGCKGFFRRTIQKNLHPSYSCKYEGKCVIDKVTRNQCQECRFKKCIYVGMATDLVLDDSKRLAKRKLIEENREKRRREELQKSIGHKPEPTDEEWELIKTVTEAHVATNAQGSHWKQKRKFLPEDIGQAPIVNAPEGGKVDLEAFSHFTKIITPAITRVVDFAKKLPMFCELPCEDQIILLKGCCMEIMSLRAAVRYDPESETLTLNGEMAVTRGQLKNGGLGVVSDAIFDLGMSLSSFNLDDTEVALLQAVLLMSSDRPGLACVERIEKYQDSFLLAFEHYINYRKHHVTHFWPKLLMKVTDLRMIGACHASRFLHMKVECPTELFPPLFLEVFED
Chain of Peroxisome proliferator-activated receptor alpha (Homo sapiens) (Q07869 whole entry, looked up): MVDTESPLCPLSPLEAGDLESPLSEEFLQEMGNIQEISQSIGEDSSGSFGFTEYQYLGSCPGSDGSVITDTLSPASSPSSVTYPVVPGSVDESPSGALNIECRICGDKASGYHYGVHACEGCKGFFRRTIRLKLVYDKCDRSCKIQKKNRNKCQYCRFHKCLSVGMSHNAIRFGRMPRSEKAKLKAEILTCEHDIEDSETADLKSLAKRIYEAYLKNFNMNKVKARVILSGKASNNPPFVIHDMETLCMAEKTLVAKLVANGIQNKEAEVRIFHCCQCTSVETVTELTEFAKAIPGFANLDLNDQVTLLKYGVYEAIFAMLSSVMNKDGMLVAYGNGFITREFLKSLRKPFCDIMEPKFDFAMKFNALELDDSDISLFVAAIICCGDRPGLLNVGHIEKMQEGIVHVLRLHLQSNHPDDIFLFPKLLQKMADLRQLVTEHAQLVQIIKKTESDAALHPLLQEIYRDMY
Chain of Vitamin D3 receptor (Homo sapiens) (P11473 whole entry, looked up): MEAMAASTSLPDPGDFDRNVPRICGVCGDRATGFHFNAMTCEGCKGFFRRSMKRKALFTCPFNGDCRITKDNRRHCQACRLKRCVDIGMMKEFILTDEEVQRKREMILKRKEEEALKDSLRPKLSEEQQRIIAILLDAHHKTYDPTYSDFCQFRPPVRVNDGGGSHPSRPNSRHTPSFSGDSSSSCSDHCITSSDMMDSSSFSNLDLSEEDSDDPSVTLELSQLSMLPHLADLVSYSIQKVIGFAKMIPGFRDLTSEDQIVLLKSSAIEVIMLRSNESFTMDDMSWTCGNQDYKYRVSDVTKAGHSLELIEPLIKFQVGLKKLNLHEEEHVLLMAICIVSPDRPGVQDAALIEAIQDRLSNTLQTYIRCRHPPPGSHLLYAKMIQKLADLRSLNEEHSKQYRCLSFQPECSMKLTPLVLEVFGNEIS

For the molecule `CN(C)c1ccc(Cc2ccc(N(C)C)cc2)cc1`, in [1], the Potency result is “inactive”. Moreover, the activation in assay [2] is -1.47% (inactive). In addition, the call in [3] was inactive.
As to `COc1ccccc1[N+](=O)[O-]`, in assay [2], the activation was -1.25% (inactive) and -5.38% (inactive). The max response in [4] stood at 2.69%. In assay [5], the Potency result was “inactive”.
In the case of `CC(=O)OCc1ccc2c(c1)OCO2`, in assay [6], the Potency is 10 µM (active). Besides, in assay [1], the Potency result is “inactive”. Moreover, the activation in assay [2] is -1.12% (inactive).
For `C[Si]1(C)O[Si](C)(C)O[Si](C)(C)O[Si](C)(C)O1`, the activation in assay [2] was -3.3% (inactive). The molecule was called inactive in [3].
As to `c1ccc2cc3c(ccc4ccccc43)cc2c1`, the activation in [2] was 2.13% (inactive). For the same molecule, in assay [7], the Potency is 22.4 µM (active).
Regarding `CCOP(=O)(OCC)Oc1ccc([N+](=O)[O-])cc1`, the activation was 2.69% (inactive) in assay [2], 0.546% (inactive) in assay [13] and 0.386% (inactive) in assay [7]. The outcome in assay [3] and in [10] was inactive. The max response in [8] is -45.6%; in [4], -4.35%; in assay [14], -2.58% (inactive); in [16] it was -9.88% (inactive); in assay [17], -2.61% (inactive); in assay [19] it was 3.26% (inactive). Besides, the Potency result in [9], in assay [5], in assay [11], in assay [15] and in assay [18] was “inactive” each time. Besides, the activity change % (negative = inhibition) in assay [12] is -16.8% (inactive).
With `[Cu+2].[O-]c1cccc2cccnc12.[O-]c1cccc2cccnc12`, the activation is -9.69% (inactive) in assay [2], -8.29% (inactive) in [20] and -12.2% (inactive) in [7]. Moreover, the Potency entry in assay [11], in assay [15] and in assay [18] was “inactive” in each case. Further, the max response in [14] was -9.55% (inactive). In addition, the Potency was 11.2 µM (active) in assay [16] and 31.6 µM (active) in [17]. Besides, in assay [21], the call was inactive.

These data come from PubChem BioAssay (NCATS).
